PI5P4K alpha inh: qHTS for Inhibitors of phosphatidylinositol 5-phosphate 4-kinase (PI5P4K); hit rate 1.2% among 330,000; max response, %; PI5P4Kalpha enzyme, ADP-Glo luminescence, 60 min; active compounds read low; active means max response of -50% or lower; inconclusive means between -30% and -50%; inactive means -30% or higher; further: value at the top dose of about 77 µM
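Luminescence from ADP-Glo served as readout of PI5P4Kalpha activity in a qHTS format. Reaction: enzyme, substrate, compound, ATP at 5 microM final, 60 min at RT.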
WRN inhibitor: qHTS for Inhibitors of WRN Helicase; WRN helicase unwinding, fluorescent forked duplex, kinetic; Potency, µM (highest dose often 114 µM), usual class: inhibitors; Bifunctional 3'-5' exonuclease/ATP-dependent helicase WRN (Homo sapiens), Q14191; hit rate 0.46% among 360,000; further: nearly all actives have a fitted effect of over 55% in size
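Enzyme (20 nM final) and test compound sit together 15 min at room temperature before substrate addition. Substrate is a single-forked duplex oligonucleotide (100 nM) labelled with fluorophore and quencher, with 2 mM ATP; helicase unwinding raises red fluorescence, read kinetically.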
POLH inh: qHTS for Inhibitors of Polymerase Eta | DNA polymerase eta (Homo sapiens), Q9Y253 | recombinant Pol eta, fluorescent DNA replication assay | Potency, µM (doses to about 114 µM), hits mostly inhibitors | hit rate 1.2% among 390,000
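Pol eta at 10 nM preincubated with compounds 15 min at room temperature; reaction started with fluorescent substrate (50 nM final) and read kinetically at 0 and 10 min.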
POLB inh: qHTS Assay for Inhibitors of DNA Polymerase Beta; Potency, µM (series often up to 114 µM), hits mostly inhibitors; P06746; Pol beta primer extension/strand displacement, fluorescence kinetic; AID 485314, 2010; hit rate 1.3% among 340,000
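Homogeneous kinetic assay of primer extension and strand displacement by 10 nM Pol beta, preincubated 15 min at room temperature with compound before 50 nM substrate (final) was added. Read at 0 and 10 min; four-parameter Hill fit.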
POLI inh: qHTS for Inhibitors of Polymerase Iota; DNA polymerase iota (Homo sapiens), Q9UNA4; Pol iota fluorescent replication assay, 10 min; Potency, µM (series often up to 115 µM), usual class: inhibitors; hit rate 1% among 390,000
Target sequence (Q9UNA4 whole entry, looked up): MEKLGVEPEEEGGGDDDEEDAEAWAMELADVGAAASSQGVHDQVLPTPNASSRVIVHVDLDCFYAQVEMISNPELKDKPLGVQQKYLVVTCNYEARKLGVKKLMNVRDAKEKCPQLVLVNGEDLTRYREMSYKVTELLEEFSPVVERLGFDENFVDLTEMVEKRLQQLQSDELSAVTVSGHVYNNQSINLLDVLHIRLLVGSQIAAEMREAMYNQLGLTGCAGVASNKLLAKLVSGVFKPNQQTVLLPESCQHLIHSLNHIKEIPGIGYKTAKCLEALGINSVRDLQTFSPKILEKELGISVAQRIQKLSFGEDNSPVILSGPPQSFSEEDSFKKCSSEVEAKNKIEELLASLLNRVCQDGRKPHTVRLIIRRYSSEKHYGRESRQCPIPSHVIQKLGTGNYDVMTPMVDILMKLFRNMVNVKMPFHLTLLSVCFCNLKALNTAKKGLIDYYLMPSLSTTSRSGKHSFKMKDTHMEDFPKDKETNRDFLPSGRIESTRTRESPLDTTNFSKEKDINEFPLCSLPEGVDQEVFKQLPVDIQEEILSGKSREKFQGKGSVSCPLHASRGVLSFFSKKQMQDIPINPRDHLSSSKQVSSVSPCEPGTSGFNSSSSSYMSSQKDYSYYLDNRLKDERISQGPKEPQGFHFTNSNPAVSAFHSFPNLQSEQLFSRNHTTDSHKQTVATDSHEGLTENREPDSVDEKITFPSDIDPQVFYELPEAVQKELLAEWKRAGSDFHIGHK
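Pol iota at 10 nM preincubated 15 min with compounds at room temperature; reaction started with fluorescent substrate, 50 nM final. Fluorescence read kinetically at 0 and 10 min; buffer-only wells as negative control.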
POLK inh: qHTS for Inhibitors of Polymerase Kappa | DNA polymerase kappa (Homo sapiens), Q9UBT6 | purified Pol kappa, fluorescent DNA synthesis assay, 10 min | Potency, µM (doses to about 107 µM), actives largely listed as inhibitors | hit rate 0.53% among 400,000 | AID 588579, 2011
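Enzyme at 10 nM met test compounds for 15 min at room temperature. Substrate addition (50 nM final) began the reaction, which was monitored by fluorescence at 0 and 10 min.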
Hits are given with their value; i = inactive; ? = inconclusive; nt = no result given; ! = a repeat was not active; [ ] = dose if it differs, or a comment. Hits are enriched below; roughly 2.8% of the tested compounds scored in any of these assays. Unless noted, the call rests on the fitted dose curve; in most records, active means well fitted curve in the direction sought with a large enough effect; inconclusive means small, poorly fitted or top-dose-only effect, or another doubt; inactive means no such curve, though single readings can be large; an effect the other way counts as inactive or inconclusive.

SMILES	PI5P4K alpha inh	WRN inhibitor	POLH inh	POLB inh	POLI inh	POLK inh
CNC(=O)COc1ccc(S(=O)(=O)N2CCCC2)cc1	i	i	i	i	i	i
COC(=O)c1ccc(CS(=O)(=O)c2ccc(F)cc2)o1	i	i	22µM	35µM	i	?
C/C=C/C=C\C(=O)Nc1cccc(C2=NOC3(C2)C[C@@H](C(N)=O)N(C(=O)c2cc([N+](=O)[O-])cc([N+](=O)[O-])c2)C3)c1 (stereo partly specified)	i	i	i	i	?	i
Cc1cccc(C(=O)Nc2nnc(S(=O)(=O)N(C)Cc3ccc(Cl)cc3)s2)c1	nt	nt	i	i	89.1µM	i
CCOC(=O)C1CCN(S(=O)(=O)c2cc(-c3onc(C)c3C)ccc2C)CC1	nt	nt	i	i	i	i
Cc1cc(C)cc(N2Cc3ccccc3C2)c1	i	i	i	i	i	i
Cc1ccc(-c2ccc(S(=O)(=O)Nc3cccnc3)cc2)cc1	i	i	i	50µM	i	i
COC(=O)CCC(=O)OC1(C)C(=O)C=C2C=C(C3CC3)N(Cc3ccc(OC)cc3)C=C2C1=O (stereo unspecified)	i	i	i	i	17.8µM	i
O=C1N/C(=N/O)S/C1=C/c1cccc([N+](=O)[O-])c1	i	i	i	i	i	i
O=C(c1ccc2c(=O)n3c(nc2c1)CCCCC3)N1CCN(C(c2ccccc2)c2ccccc2)CC1	nt	i	i	i	89µM	i
CC/C(=N/O)C(=O)c1ccc(Br)cc1	i	i	i	i	i	i
COCc1c(CCl)cnc(C)c1O	i	i	i	i	i	i
Cc1ccccc1C(=O)N(Cc1ccc(N(C)C)cc1)Cc1ccco1	nt	nt	nt	i	i	i
CCc1ccc2nc(N3C(=O)C(O)=C(C(=O)c4ccco4)C3c3cccs3)sc2c1 (stereo unspecified)	-59	i	i	?	?	i
Cc1ccc(C2C(C#N)=C(N)Oc3n[nH]c(-c4cccs4)c32)cc1 (stereo unspecified)	?	i	i	i	i	i
CC(C)(C)c1ccc([C@@H](O)CCCN2CCC(C(O)(c3ccccc3)c3ccccc3)CC2)cc1	nt	nt	nt	nt	nt	i[12 µM]
O=C(Nc1ccc(-c2nc3ccccc3[nH]2)cc1)c1ccccc1NS(=O)(=O)c1ccc(F)cc1	?	i	28µM	i	?	i
O=C(Nc1cccc(C(=O)Nc2ccc(S(=O)(=O)O)c3cc(S(=O)(=O)O)cc(S(=O)(=O)O)c23)c1)Nc1cccc(C(=O)Nc2ccc(S(=O)(=O)O)c3cc(S(=O)(=O)O)cc(S(=O)(=O)O)c23)c1	nt	nt	1.78µM	2.38µM	10µM	1.89µM
Cc1cc(C(=O)N/N=C2\CC(=O)c3ccccc32)c(C)n1-c1ccc(F)cc1	-64.4	i	?	i	?	?
COCCNC(=O)c1cc(-c2cccnc2)nc2ccc(Br)cc12	i	i	i	i	i	i
COC(=O)c1c(NC(=O)COC(=O)c2ccccc2O)sc2c1CCCCC2	i	i	i	i	i	i
Nc1nc(SCC(=O)NCc2ccco2)[nH]c(=O)c1-c1ccccc1	nt	i	i	i	i	i
CC1=Nc2ccccc2/C1=C\c1nc(-c2ccccc2)oc1O	nt	i	i	i	?	i
O=C(Nc1cc([N+](=O)[O-])ccc1O)c1cccc([N+](=O)[O-])c1	i	i	i	i	i	i
C=CCNC(=O)c1ccc(C2SCC(=O)N2Cc2ccco2)cc1 (stereo unspecified)	i	i	?	?	45µM	?
SMILES	PI5P4K alpha inh	WRN inhibitor	POLH inh	POLB inh	POLI inh	POLK inh
CCOc1cc(NC(=O)c2ccco2)c(OCC)cc1NC(=O)Cc1ccc(OC)c(OC)c1	nt	i[11.6 µM]	i	i	50µM	i
Cc1ccc(-c2cc3ncc(C(=O)c4cc([N+](=O)[O-])ccc4O)cn3n2)cc1	nt	nt	i	i	i	i
c1ccc2c(Nc3nc(-c4ccncc4)nc4ccccc34)cccc2c1	i	i	i	i	i	i
COC1=C(Br)C(=O)c2ncccc2C1=O	?	10µM	3.2µM	nt	1.3µM	i
Cc1ccc(C)c(S(=O)(=O)Nc2cc(SCC(=O)O)c(O)c3ccccc23)c1	?	18µM	22µM	79µM	8.9µM	i
Cc1sc(-n2c(C)cc(C=O)c2C)c(C(=O)O)c1C	nt	i	50µM	?	35µM	i
O=C1N=c2ccc(Br)cc2=C1c1sc(=S)n(NS(=O)(=O)c2ccccc2)c1O	-98	i[11.6 µM]	i	i	i	i
CCN=C1S/C(=C\c2cc(Cl)c(OC)c(OC)c2)C(=O)N1CC	i	i	i	i	?	i
O=C(NN1C(=O)c2ccc(-c3ccc4c(c3)C(=O)N(NC(=O)c3cccnc3)C4=O)cc2C1=O)c1cccnc1	?	i	50µM	?	50µM	i
C=CC(=O)Nc1cccc(N(C)c2ccnc(Nc3ccc(N4CCN(C)CC4)cc3)n2)c1	-65	?	i	nt	?	i
CC(=O)Oc1c2occc2cc2ccc(=O)oc12	i	i	?	50µM	?	?
O=C(COc1ccccc1[N+](=O)[O-])Nc1cc(Cl)ccc1C(=O)O	-55	i	i	i	i	i
C=CCOc1ccc(/C=C2\C(=N)N3N=C(S(=O)(=O)CC)SC3=NC2=O)cc1OC	?	i[11.6 µM]	40µM	i	?	i
COc1ccc(S(=O)(=O)/N=C2/NC(=O)/C(=C/c3ccco3)S2)cc1	i	?	17.8µM	31.6µM	?	i
CCOc1ccc(-c2nc3c(c(SCC(=O)N4CCCCC4)n2)Cc2cccc(OC)c2O3)cc1	nt	nt	i	i	i	i
O=C1/C(=C\c2ccc(O)cc2)SC(=S)N1Cc1ccccc1	i	i[11.6 µM]	i	?	?	i
O=C(O)c1cccc(-n2sc3ccccc3c2=O)c1	-103	i[11.6 µM]	i	nt	?	i
Cc1ccc(-c2cc(C(F)(F)F)n3nc(-c4cccc(Br)c4)cc3n2)cc1	nt	nt	i	i	89µM	?
CC(=C\c1ccccc1)/C=C1/SC(=O)N(CCCC(=O)Nc2ccc(C(=O)O)cc2)C1=O	i	i	i	i	i	i
O=C(c1nc2ccc(Cl)cn2c1CN1CCC[C@H]1CO)N1CCc2ccccc2C1	i	i	?	nt	nt	nt
Oc1ccc(NCc2cccc(OCc3ccc(F)cc3)c2)cc1	i	i	i	i	22µM	i
CC1CCC(NC(=O)CN2C(=O)NC3(CCCCC3C)C2=O)CC1 (stereo unspecified)	i	i	i	nt	i	i
COc1cccc(C(=O)Nc2c3c(nn2-c2ccc(Cl)cc2)CS(=O)(=O)C3)c1OC	i	i	i	i	i	i
Cc1ccc(S(=O)(=O)Nc2ccc(Nc3ccccc3)cc2)cc1	i	i	i	i	i	i
c1ccc2c(c1)OCC(c1nn3c(Cn4nnc5ccccc54)nnc3s1)O2 (stereo unspecified)	nt	i	?	?	50µM	?
COc1cc(/C=N/n2c(=S)[nH]nc(C)c2=O)cc([N+](=O)[O-])c1O	-57	i	i	i	i	i
CC1CN(c2ccccc2)C(=O)CS1 (stereo unspecified)	?	i	20µM	45µM	?	i
O=C(/C=C/c1ccco1)Nc1ccc(Cl)c(-c2nc3cc(Cl)ccc3o2)c1	nt	nt	i	i	i	i

Assay outcomes from PubChem BioAssay.
